Assay results reported in the supplement of paper PMC10849652.
About 8,800 targets were measured; listed, in parts, are those with a hit and a random draw of the rest. About 0.5% of all pairs of compound and target were hits. Unmarked numbers belong to inactive results.

Tests used:
Assay in all cases: log2 fold change, soluble protein after heating vs DMSO (PISA); higher = thermal stabilisation; K562 lysate, 10 uM; active = over 0.2 and 3.5 SD of the protein, either way, in both replicates (recomputed)
lapatinib = compound: CS(=O)(=O)CCNCc1ccc(-c2ccc3ncnc(Nc4ccc(OCc5cccc(F)c5)c(Cl)c4)c3c2)o1 [lapatinib]
Summary of the method: (§1)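 Values give the log-two fold change in thermal stability against solvent controls, from duplicates. Crude K562 extract at 1 mg/mL protein, made by dounce homogenisation in PBS pH 7.4 with 1 mM MgCl2, was treated with 10 μM compound for 30 min. After 3 min heating across 48°C-58°C, aliquots were pooled, adjusted to 0.5% NP-40 at 4°C and centrifuged at 21,000xg for 90 min. The supernatant was measured by TMTpro 16plex LC-MS/MS with channel sums equalised.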

pictilisib = compound: CS(=O)(=O)N1CCN(Cc2cc3nc(-c4cccc5[nH]ncc45)nc(N4CCOCC4)c3s2)CC1 [pictilisib]
Summary of the method: as §1

crizotinib = compound: C[C@@H](Oc1cc(-c2cnn(C3CCNCC3)c2)cnc1N)c1c(Cl)ccc(F)c1Cl [crizotinib]
Summary of the method: as §1

[1] = compound: C[C@H](C1=CC=C(C=C1)C(=O)NC2=C3C=CNC3=NC=C2)N
Summary of the method: as §1

duvelisib = compound: C[C@H](Nc1ncnc2nc[nH]c12)c1cc2cccc(Cl)c2c(=O)n1-c1ccccc1 [duvelisib]
Summary of the method: as §1

gandotinib = compound: Cc1cc(Nc2cc(CN3CCOCC3)c3nc(C)c(Cc4ccc(Cl)cc4F)n3n2)n[nH]1 [gandotinib]
Summary of the method: as §1

tozasertib = compound: Cc1cc(Nc2cc(N3CCN(C)CC3)nc(Sc3ccc(NC(=O)C4CC4)cc3)n2)n[nH]1 [tozasertib]
Summary of the method: as §1

doramapimod = compound: Cc1ccc(-n2nc(C(C)(C)C)cc2NC(=O)Nc2ccc(OCCN3CCOCC3)c3ccccc23)cc1 [doramapimod]
Summary of the method: as §1

bafetinib = compound: Cc1ccc(NC(=O)c2ccc(CN3CC[C@H](N(C)C)C3)c(C(F)(F)F)c2)cc1Nc1nccc(-c2cncnc2)n1 [bafetinib]
Summary of the method: as §1

[2] = compound: Cc1cccc(CC(=O)N2CCc3c2ccc(-c2cn(C)c4ncnc(N)c24)c3F)n1
Summary of the method: as §1

Chain of UniProt P55211 (P55211 whole entry, looked up): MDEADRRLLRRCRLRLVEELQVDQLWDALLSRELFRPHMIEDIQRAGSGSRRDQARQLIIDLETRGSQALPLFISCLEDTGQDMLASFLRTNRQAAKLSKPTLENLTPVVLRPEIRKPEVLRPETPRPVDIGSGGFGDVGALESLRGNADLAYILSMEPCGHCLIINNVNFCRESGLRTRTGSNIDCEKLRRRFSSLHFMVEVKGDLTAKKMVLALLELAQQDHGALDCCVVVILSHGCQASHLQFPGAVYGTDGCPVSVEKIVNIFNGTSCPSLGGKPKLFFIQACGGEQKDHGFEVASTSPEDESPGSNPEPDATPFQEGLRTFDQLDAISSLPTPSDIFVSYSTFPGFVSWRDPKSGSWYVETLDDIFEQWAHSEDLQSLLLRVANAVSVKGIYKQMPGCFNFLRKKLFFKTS
Chain of UniProt P98196 (P98196 whole entry, looked up): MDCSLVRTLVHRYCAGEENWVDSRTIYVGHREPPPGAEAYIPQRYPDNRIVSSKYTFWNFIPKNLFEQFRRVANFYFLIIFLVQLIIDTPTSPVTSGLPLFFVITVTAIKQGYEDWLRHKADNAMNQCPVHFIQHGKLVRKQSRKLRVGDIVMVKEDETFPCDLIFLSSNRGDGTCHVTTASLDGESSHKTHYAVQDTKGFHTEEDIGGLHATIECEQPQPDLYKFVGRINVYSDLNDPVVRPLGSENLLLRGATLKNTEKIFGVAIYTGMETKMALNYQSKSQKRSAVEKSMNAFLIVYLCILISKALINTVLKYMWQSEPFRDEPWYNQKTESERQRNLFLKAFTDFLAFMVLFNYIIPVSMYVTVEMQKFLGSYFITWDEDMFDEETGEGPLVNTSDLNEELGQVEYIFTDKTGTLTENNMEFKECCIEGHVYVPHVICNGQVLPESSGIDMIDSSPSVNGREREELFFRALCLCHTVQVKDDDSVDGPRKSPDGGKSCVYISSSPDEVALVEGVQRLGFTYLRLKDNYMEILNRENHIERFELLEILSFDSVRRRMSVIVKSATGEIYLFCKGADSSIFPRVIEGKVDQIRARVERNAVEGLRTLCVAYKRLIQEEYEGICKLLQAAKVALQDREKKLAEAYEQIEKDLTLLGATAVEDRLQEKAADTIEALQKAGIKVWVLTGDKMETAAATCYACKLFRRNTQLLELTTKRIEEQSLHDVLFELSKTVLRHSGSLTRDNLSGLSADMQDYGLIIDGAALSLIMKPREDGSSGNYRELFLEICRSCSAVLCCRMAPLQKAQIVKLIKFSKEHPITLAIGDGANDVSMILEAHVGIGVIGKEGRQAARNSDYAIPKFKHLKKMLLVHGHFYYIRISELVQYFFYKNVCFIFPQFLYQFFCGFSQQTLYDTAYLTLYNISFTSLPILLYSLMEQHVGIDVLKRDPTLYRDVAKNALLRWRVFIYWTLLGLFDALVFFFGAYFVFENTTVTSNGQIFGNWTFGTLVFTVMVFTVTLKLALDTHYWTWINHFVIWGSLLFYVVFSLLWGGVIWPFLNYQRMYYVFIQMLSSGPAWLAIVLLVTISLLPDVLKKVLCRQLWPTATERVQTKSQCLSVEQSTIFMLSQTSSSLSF
Chain of UniProt Q9NXV6 (Q9NXV6 whole entry, looked up): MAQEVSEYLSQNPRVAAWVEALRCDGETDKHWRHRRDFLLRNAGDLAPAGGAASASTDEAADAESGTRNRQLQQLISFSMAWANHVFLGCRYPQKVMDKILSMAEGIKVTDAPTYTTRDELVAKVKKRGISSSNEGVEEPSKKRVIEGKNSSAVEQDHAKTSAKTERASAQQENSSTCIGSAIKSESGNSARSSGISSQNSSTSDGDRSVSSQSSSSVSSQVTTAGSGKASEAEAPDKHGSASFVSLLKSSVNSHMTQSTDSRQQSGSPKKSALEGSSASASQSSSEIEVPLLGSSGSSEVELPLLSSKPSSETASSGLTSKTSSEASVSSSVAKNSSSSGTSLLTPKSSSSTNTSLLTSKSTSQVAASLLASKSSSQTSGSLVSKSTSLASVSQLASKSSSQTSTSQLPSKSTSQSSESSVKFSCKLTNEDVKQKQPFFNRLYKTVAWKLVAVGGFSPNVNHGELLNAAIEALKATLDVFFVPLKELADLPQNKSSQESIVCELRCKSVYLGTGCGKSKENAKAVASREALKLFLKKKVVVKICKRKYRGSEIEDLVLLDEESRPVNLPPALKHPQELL
Chain of UniProt Q8ND76 (Q8ND76 whole entry, looked up): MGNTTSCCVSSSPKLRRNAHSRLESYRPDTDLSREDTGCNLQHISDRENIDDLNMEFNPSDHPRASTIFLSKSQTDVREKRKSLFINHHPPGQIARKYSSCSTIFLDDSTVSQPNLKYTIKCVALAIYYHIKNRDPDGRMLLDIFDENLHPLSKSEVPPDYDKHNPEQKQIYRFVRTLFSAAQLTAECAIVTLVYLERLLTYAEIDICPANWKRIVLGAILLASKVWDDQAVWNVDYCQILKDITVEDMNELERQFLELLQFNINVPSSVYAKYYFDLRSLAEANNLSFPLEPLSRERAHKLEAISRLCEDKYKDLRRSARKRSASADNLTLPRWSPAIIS
Chain of UniProt Q9UQ88 (Q9UQ88 whole entry, looked up): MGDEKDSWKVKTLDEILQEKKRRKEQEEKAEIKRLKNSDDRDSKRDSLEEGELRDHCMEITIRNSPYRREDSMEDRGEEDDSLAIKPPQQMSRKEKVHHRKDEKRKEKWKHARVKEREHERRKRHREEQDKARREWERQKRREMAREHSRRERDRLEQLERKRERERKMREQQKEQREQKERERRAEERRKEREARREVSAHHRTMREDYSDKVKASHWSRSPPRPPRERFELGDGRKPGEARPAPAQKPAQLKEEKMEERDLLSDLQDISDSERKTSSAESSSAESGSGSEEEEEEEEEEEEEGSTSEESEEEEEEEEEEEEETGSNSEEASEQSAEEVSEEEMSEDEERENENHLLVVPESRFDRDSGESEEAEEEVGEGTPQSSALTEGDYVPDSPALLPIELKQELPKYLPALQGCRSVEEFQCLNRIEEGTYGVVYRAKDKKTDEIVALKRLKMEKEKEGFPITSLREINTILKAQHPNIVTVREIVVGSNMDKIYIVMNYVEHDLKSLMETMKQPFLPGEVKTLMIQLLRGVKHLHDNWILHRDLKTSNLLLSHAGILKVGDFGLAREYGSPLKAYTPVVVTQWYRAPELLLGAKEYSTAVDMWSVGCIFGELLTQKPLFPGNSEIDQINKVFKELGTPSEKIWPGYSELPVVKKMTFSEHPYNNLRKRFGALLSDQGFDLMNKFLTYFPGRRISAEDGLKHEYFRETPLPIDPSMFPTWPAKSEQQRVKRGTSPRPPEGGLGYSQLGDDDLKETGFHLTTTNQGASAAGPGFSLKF
Chain of UniProt Q7Z4R8 (Q7Z4R8 whole entry, looked up): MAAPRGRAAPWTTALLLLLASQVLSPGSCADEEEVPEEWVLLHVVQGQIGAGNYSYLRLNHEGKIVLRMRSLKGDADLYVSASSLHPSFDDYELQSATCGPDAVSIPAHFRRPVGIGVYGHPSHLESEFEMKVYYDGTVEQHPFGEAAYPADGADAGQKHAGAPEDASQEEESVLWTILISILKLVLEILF
Chain of UniProt P42574 (P42574 whole entry, looked up): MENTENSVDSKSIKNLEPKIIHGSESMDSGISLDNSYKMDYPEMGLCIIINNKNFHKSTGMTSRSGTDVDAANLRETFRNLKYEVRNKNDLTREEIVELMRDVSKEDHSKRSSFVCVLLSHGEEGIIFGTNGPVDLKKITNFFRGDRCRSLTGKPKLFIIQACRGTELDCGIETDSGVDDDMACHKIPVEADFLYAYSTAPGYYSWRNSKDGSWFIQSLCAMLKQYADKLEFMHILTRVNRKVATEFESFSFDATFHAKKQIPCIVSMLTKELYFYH
Chain of UniProt Q8TCD1 (Q8TCD1 whole entry, looked up): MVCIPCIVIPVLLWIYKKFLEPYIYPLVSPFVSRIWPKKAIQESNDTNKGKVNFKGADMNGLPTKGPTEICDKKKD
Chain of UniProt Q13554 (Q13554 whole entry, looked up): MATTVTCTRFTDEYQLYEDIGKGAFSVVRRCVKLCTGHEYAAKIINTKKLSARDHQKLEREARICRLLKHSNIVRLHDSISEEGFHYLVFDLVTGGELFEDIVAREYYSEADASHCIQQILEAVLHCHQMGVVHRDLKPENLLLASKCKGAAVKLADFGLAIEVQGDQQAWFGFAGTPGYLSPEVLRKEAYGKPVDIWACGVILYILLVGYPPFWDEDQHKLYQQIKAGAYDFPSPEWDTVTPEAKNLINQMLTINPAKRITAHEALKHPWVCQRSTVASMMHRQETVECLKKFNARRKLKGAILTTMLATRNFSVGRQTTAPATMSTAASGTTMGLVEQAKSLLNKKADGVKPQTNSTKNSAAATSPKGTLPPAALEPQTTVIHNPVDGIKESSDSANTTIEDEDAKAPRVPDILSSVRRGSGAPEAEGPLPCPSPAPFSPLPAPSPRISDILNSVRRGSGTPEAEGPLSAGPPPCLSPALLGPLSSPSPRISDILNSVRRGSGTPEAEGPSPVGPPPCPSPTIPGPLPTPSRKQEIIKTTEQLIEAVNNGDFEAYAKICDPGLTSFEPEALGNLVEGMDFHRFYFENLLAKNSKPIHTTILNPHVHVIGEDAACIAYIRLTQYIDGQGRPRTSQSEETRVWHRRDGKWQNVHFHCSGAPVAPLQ
Chain of UniProt O95260 (O95260 whole entry, looked up): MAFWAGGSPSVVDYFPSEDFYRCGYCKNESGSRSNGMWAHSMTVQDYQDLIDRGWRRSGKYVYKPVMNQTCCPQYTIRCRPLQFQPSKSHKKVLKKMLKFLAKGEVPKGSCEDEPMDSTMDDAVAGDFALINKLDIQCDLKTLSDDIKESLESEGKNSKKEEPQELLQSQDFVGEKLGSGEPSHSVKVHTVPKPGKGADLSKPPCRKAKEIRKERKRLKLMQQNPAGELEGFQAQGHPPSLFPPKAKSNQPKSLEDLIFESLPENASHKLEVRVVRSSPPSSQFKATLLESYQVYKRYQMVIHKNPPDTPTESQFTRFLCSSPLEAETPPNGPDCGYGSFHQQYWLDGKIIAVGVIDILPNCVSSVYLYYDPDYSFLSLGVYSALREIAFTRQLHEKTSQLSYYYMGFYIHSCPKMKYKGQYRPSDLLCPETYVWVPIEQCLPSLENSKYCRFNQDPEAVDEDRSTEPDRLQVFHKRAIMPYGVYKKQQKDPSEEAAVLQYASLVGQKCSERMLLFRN

Row | Target | log2 fold change (lapatinib) | log2 fold change (pictilisib) | log2 fold change (crizotinib) | log2 fold change [1] | log2 fold change (duvelisib) | log2 fold change (gandotinib) | log2 fold change (tozasertib) | log2 fold change (doramapimod) | log2 fold change (bafetinib) | log2 fold change [2]
1 | BNIP3 (UniProt Q12983) | -0.031 | 0.049 | -0.054 | -0.371 (active) | -0.166 | 0.107 | -0.046 | -0.016 | 0.023 | 0.14
2 | C3orf33 (UniProt Q6P1S2) | 0.09 | 0.059 | -0.051 | -0.541 | 0.101 | 0.14 |  | -0.025 | -0.046 | 0.263
3 | C15orf41 (UniProt Q9Y2V0) | -0.078 | 0.007 | -0.033 | 0.03 | 0.059 | 0.002 | 0.102 | -0.035 | 0.009 | -0.017
4 | AURKAIP1 (UniProt Q9NWT8) | -0.001 | 0.051 | 0.021 | -0.017 | 0.012 | -0.03 | 0.028 | -0.039 | -0.029 | -0.04
5 | ATP11A (UniProt P98196) | -0.118 | -0.087 | -0.005 | -0.108 | 0.081 | 0.017 | 0.009 | -0.07 | -0.05 | 0.1
6 | CAPNS1 (UniProt U3KPR7) | -0.052 | -0.083 |  |  |  |  |  |  | -0.194 | 
7 | BICRA (UniProt Q9NZM4) | -0.099 | 0.052 | -0.059 | -0.027 | 0.105 | 0.171 |  | 0.014 | 0.078 | 0.133
8 | ATF7IP2 (UniProt Q5U623) | -0.03 | 0.05 | -0.215 | 0.05 |  | 0.027 |  | 0.073 | -0.023 | -0.155
9 | CEP295 isoform 3 (UniProt Q9C0D2) | -0.038 | 0.057 | 0.004 | -0.365 (active) |  | 0.058 | 0.111 | 0.059 | 0.031 | 0.072
10 | CASP3 (UniProt P42574) | 0.013 | -0.021 | 0.001 | 0.249 (active) | 0.007 | -0.084 | -0.016 | 0.005 | 0.107 | -0.089
11 | BTRC (UniProt Q9Y297) | 0.01 | -0.008 |  | 0.018 |  | 0.073 | -0.01 |  | -0.027 | 0.065
12 | ATE1 (UniProt O95260) | -0.03 | -0.047 | -0.068 | 0.032 |  | -0.019 |  | 0.043 | -0.039 | 0.009
13 | CCNH (UniProt P51946) | 0.005 | -0.012 | 0.012 | 0.026 | 0.072 | -0.002 | 0.013 | 0.037 | -0.022 | -0.023
14 | C6orf120 (UniProt Q7Z4R8) | -0.113 | 0.032 |  | -0.03 | -0.036 | -0.037 |  |  | 0.045 | -0.169
15 | CDK11A (UniProt Q9UQ88) | 0.104 | -0.02 | 0.092 | 0.049 | -0.003 | 0.122 |  | -0.072 | -0.033 | -0.093
16 | CASP9 (UniProt P55211) | 0.003 | 0.011 | -0.047 | -0.036 | 0.036 | -0.027 | 0.017 | 0.009 | -0.069 | 0.082

Row | Target | log2 fold change (lapatinib) | log2 fold change (pictilisib) | log2 fold change (crizotinib) | log2 fold change [1] | log2 fold change (duvelisib) | log2 fold change (gandotinib) | log2 fold change (tozasertib) | log2 fold change (doramapimod) | log2 fold change (bafetinib) | log2 fold change [2]
17 | C18orf32 (UniProt Q8TCD1) | -0.012 | 0.041 | -0.07 | -0.093 | -0.203 | 0.001 | -0.011 | -0.01 | -0.04 | 0.047
18 | ATM (UniProt Q13315) | -0.018 | -0.055 | -0.045 | -0.112 | -0.035 | 0.014 | -0.04 | 0.051 | -0.01 | 0.08
19 | BRD2 isoform 2 (UniProt P25440) | 0.014 | 0.012 | 0.024 | 0.128 | -0.007 | -0.133 | 0 | -0.084 | -0.131 | -0.186
20 | CDK8 (UniProt P49336) | -0.035 | -0.033 | -0.032 | 0.129 | -0.075 | -0.065 |  | 0.322 | -0.043 | 0.119
21 | CDK2 (UniProt P24941) | -0.026 | 0.028 | 0 |  | -0.026 | 0.403 (active) | 0.008 | 0.004 | 0.042 | -0.001
22 | CASP7 isoform 3 (UniProt P55210) | -0.055 | 0.037 | -0.07 |  | 0.009 |  | 0.049 | 0.029 | -0.054 | 
23 | C18orf25 isoform 2 (UniProt Q96B23) | -0.001 | -0.235 |  | -0.017 | 0.017 | 0.061 | 0.001 |  | -0.025 | -0.021
24 | CCNY (UniProt Q8ND76) | -0.061 | -0.044 | -0.035 | -0.094 | -0.057 | 0.081 | 0.056 | 0.033 | -0.073 | 0.054
25 | CAPN15 (UniProt O75808) | 0.063 | -0.046 | -0.047 | 0.004 | -0.022 | -0.033 | 0.042 | 0.106 | -0.003 | -0.01
26 | AURKA (UniProt O14965) | -0.101 | 0.112 |  | -0.071 | -0.006 | 1 (active) |  | -0.061 | -0.09 | -0.062
27 | CCT6A (UniProt P40227) | -0.01 | 0.008 | 0.026 | 0.009 | -0.004 | -0.018 | -0.012 | -0.013 | 0.013 | -0.028
28 | CDKN2AIP (UniProt Q9NXV6) | -0.015 | -0.036 | 0.024 | -0.04 | 0.017 | 0.08 | -0.034 | 0.043 | 0.016 | 0.026
29 | CAMK2B (UniProt Q13554) | 0.024 | 0.053 |  | -0.045 | -0.011 | 0.072 | -0.046 | -0.03 | 0.003 | 0.055
30 | BRAT1 (UniProt Q6PJG6) | 0.026 | -0.013 | -0.103 | 0 | -0.001 | -0.1 | 0.017 | 0.052 | -0.014 | 0.038
31 | CARHSP1 (UniProt H3BNU9) | -0.101 | -0.186 |  | 0.16 |  | -0.329 |  |  | 0 | 0.341
32 | AUH (UniProt Q13825) | 0.165 | -0.131 | 0.012 | 0.144 | 0.135 | -0.117 | 0.455 (active) | 0.023 | -0.003 | -0.345
